Pf Dd2 inh: Plasmodium falciparum Dd2 growth inhibition; 120,000 compounds, 4.3% hits; P. falciparum Dd2 growth, SYBR Green, 72 h; Potency, µM (doses to about 28.9 µM), without a hit: at the top dose activity, negative = inhibition, most hits filed as inhibitors; AID 1347417; active means well fitted inhibition curve with a large enough effect;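 further: plate controls were DMSO vehicle for no effect and reference drug for full effect; nearly all actives have a fitted effect of over 65% in size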
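Infected erythrocytes (Dd2, 0.3% parasitemia, 2.5% hematocrit final) are added to compound in RPMI-1640/Albumax II medium, grown 72 h at 37C in low oxygen, then lysed with saponin/Triton-X containing SYBR Green and read by fluorescence.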
Numbers without * were called inactive; i = inactive; [ ] = another dose, or the depositor's remark. This excerpt belongs to a sample that is enriched for hits. Potency means the concentration at half of the fitted maximal effect.

SMILES	Pf Dd2 inh
COc1ccccc1-c1nc(-c2nnn3c2COC(c2ccccc2Cl)C3)no1 (stereo unspecified)	-5%
O=C(Cc1ccc(F)cc1)N1CCC(Cc2nc(-c3ccc(F)cc3)no2)CC1	34%
CC(C)Oc1cccc2c1c(NC(=O)C1CCOCC1)nn2C	-6%
CCOc1cc(=O)n2c(c1C(=O)Nc1cc(Cl)ccc1Cl)CCCC2	-19%
CCOC(=O)C1CCCN(S(=O)(=O)c2cc(Br)cc3c2N(C(C)=O)CC3)C1 (stereo unspecified)	21%
CCc1ccccc1NC(=O)C1CCN(C(=O)c2ncn3c2COC(c2ccc(F)cc2)C3)CC1 (stereo unspecified)	i
COCc1cc(=O)n(CC(=O)Nc2ccccc2F)c(N2CCOCC2)n1	13%
Cc1ccc(-n2ncc(C(=O)Nc3ccc4c(c3)OCO4)c2C2CCN(C(=O)OC(C)(C)C)CC2)cc1	-18%
COc1cccc([S+](=O)([O-])N2CC3ON=C(C(=O)O)C3C2)c1 (stereo unspecified)	5%
COc1ccccc1CN1CCC2(CC1)COCCN2C(=O)OCc1ccccc1	-7%[44.1 µM]
COc1ccc(CN2CCc3oc(C)c(C(=O)NCc4cccnc4)c3C2)cc1	11µM*
CCOC(=O)c1ccc(N2C(=O)c3n[nH]c(-c4cccs4)c3C2c2ccc(CC)cc2)cc1 (stereo unspecified)	10µM*
Cc1cccc(OCC(=O)c2ccc3c(c2)N(C(C)C(=O)Nc2ccccc2)C(=O)CO3)c1C (stereo unspecified)	i
O=C(CCC1CCCC1)N1C[C@@H](CO)[C@H](c2ccncc2)C1	i
COc1ccc(-c2cc(OC(=O)c3ccc(F)cc3)c3c(C)oc(C)c3c(=O)c2)cc1OC	10µM*
Cc1ccsc1C(=O)N1CC(C(=O)NC2CCCCC2)C2(CCOCC2)C1 (stereo unspecified)	-4%
COc1ccc(CNC(=O)C[C@@H]2CCNC[C@@H]2Cc2cc(CC3CCCCC3)on2)cc1	11µM*
CCc1ccc(-c2cn3c(n2)sc2cc(C(=O)NCC(C)c4ccccc4)ccc23)cc1 (stereo unspecified)	-1%
C[C@H](C(=O)N(C)CCC#N)C1CC[C@@]2(C)Cc3sc(NC(=O)c4cccn4C)nc3[C@@H](C)[C@@H]2[C@H]1O (stereo partly specified)	-1%
CCN1CCCC1Cn1ccnc1-c1cc2n(n1)CCCNC2 (stereo unspecified)	4%
COc1ccc(-c2ccnc(-c3nnc(C)n3C(C)C)c2)cc1OC	-8%[44.1 µM]
CC(=O)c1cccc(-n2c(=O)c3c4c(sc3n(CC(=O)Nc3ccccc3F)c2=O)CN(C(C)=O)CC4)c1	17%
O=C(C1CCCC1)N1CC2(CCN(CC3CC3)C2)Cc2ccccc21 (stereo unspecified)	8.9µM*
CCC1(C(=O)NCc2ccc(N3CCC(C)CC3)cc2)CCCCC(=O)N1 (stereo unspecified)	-4%
CCNc1nc2c(s1)C(c1cccc(F)c1)CC(=O)N2 (stereo unspecified)	-19%
SMILES	Pf Dd2 inh
C=CCNC(=O)CCc1nnc(-c2cccc(OC(C)C)c2)[nH]c1=O	i
COc1ccc(CCNC(=O)c2ccc3c(c2)N(Cc2ccccc2)C(=O)c2ccccc2S3=O)cc1OC (stereo unspecified)	i
CS(=O)(=O)N1CCCN(C(=O)C2CCC2)CCNC(=O)CC1c1ccccc1 (stereo unspecified)	-15%
Cc1ccc(-c2nc(C(=O)NCc3ccccc3F)no2)cc1	16%
CN(CC1CCCN(CCc2cccc(C(F)(F)F)c2)C1)C(=O)c1ccc2[nH]ccc2c1 (stereo unspecified)	10µM*
CS(=O)(=O)c1ccc(CNC[C@H]2Cn3ccnc3CO2)cc1	9%[44.1 µM]
O=C(NC[C@H]1OC[C@@H](NC2CCOCC2)[C@@H]1O)c1ccccc1	22%[44.1 µM]
CC(=O)N1CCN(Cc2nc3c(n2Cc2ccccc2)C(=O)N(Cc2ccccc2C#N)CCN3)CC1	i
COc1cccc(-c2ccc3c(N)c(C(=O)Nc4ccccc4C)sc3n2)c1	-9%
Cc1cccc2c(C3CCN(C(=O)c4c(Cl)cc(Cl)cc4Cl)CC3)c[nH]c12	-17%
Cn1c(SCC(=O)Nc2ccccc2F)nc2c([nH]c3ccccc32)c1=O	i
COc1cc(Cl)c(C)cc1NC(=O)c1cn(C2CCCC2)c(=O)c2c1c1ccccc1n2C	-10%
CCOc1ccccc1CN1CCC2(CCN(C(=O)Nc3ccccc3)CC2)Oc2ccccc21	7.1µM*
O=C1NCCCCCCN(Cc2ccncc2)[C@@H]2CN(S(=O)(=O)c3ccc4c(c3)CCC4)CC[C@H]12	2.8µM*
COc1cc(NC(=O)CC[C@H]2NC(=O)c3ccccc3NC2=O)ccc1-n1nc(C)cc1C	-7%
O=C(Cn1ccn2nc(-c3ccccc3)c(CO)c2c1=O)NCc1ccccc1Cl	i
CCNC(=O)N[C@H]1[C@H](O)[C@@H](N(CC)CC)[C@@H]2OC[C@H]1O2	14%[44.1 µM]
CCN1CCN(C(=O)C2CCCN(Cc3cccnc3)CCC(=O)NCC2)CC1 (stereo unspecified)	9%
COCCO[C@H]1C(=O)N(C2CCN(Cc3c[nH]c4ccccc34)CC2)[C@H]1c1ccncc1	i
COc1ccc2[nH]c(C(=O)N3CCC4(CC3)CC(c3nc(C)no3)N(C)C4)cc2c1 (stereo unspecified)	7.9µM*
CC(C)(C)CN1CCOC[C@H]1c1ncc(-c2ccc(S(C)(=O)=O)cc2)[nH]1	-24%[44.1 µM]
Cc1cnc(C(=O)N2CCC(Oc3cccnc3)C2)cn1 (stereo unspecified)	3%
Cc1nnc2n1CCC(NC(=O)NCCc1ccccc1)CC2 (stereo unspecified)	21%
CCn1cc(CN2CCC(N3C(=O)C4(CCCC4)C3c3ccccc3)CC2)cn1 (stereo unspecified)	1.6µM*
CCN1c2cc(C(=O)NCc3cc(F)ccc3F)ccc2C(=O)N2CCCCC21 (stereo unspecified)	4µM*
SMILES	Pf Dd2 inh
CCCc1cc(N2CCC(NCCOC(C)C)CC2)nc(C)n1	-15%
COc1cc(NC(=O)N[C@H]2CO[C@H]3[C@@H]2OC[C@@H]3Nc2nccc(-c3ccc(-c4ccccc4)cc3)n2)cc(OC)c1	-27%
N#Cc1cccc(C(=O)N2C[C@@H](Oc3ccccc3)C[C@H]2C(=O)N2CCOCC2)c1	-9%
Cc1ccc(C(=O)N2CCc3cc(CNS(=O)(=O)c4cccs4)ccc32)cc1	8.9µM*
COc1ccc(OC)c(NC(=O)Cn2c(-c3ccccc3)nc(C)cc2=O)c1	-8%
CN1C(=O)C2(CCN(C(=O)CCc3ccccc3)C2)c2ccccc21 (stereo unspecified)	-16%
COC[C@@H]1CN(C(=O)c2cccc(C#N)c2)C[C@H]1c1nc(C2CC2)no1	-5%
CN(C)C(=O)NCC(=O)N1C[C@@H](C(=O)O)[C@H](c2ccc3c(c2)OCO3)C1	7%
COC[C@@H]1CN(c2cnccn2)C[C@H]1C(=O)NCCc1ccccn1	7%
COCCN1C(=O)c2ccccc2C(C(=O)Nc2cc(OC)ccc2OC)C12CCCC2 (stereo unspecified)	i
COc1cc(F)cc(-c2ccc(COc3ccc4c(cnn4CCC(=O)O)c3)cc2)c1	-18%[44.1 µM]
CN1N=C(C(=O)N2CCOC(Cc3cccc4ccccc34)C2)CCC1=O (stereo unspecified)	4%
CSc1ncc(C(=O)N2CCN(c3cc(C)ccc3C)CC2)c(C)n1	16%
CC(=O)c1ccc(NC(=O)c2nc3ccccc3nc2N2CCCCC2)cc1	i
COc1ccc(CC(=O)Nc2ccc3ncnc(N4CCCC4)c3c2)c(Cl)c1	-7%
CCc1cnc(C)nc1N1CCN(Cc2ccccc2F)C(CCO)C1 (stereo unspecified)	-27%
c1ccc(-c2noc(-c3cncnc3N3CCN(c4ccccc4)CC3)n2)cc1	-11%

Source: PubChem
